# D3 antag – antagonists of human D3 dopamine receptor. actives 2.5% (n = 360,000). max response, negative = inhibition, %. P35462. D3R cells, DiscoveRx beta-arrestin luminescence, antagonist mode; stronger effect = lower value; in the data active means max response below about -50%; inconclusive means no clear call, values can overlap the other calls; further: on the % scale 0 is the no-effect control and ±100 the full control effect
# Target sequence (P35462 whole entry, looked up): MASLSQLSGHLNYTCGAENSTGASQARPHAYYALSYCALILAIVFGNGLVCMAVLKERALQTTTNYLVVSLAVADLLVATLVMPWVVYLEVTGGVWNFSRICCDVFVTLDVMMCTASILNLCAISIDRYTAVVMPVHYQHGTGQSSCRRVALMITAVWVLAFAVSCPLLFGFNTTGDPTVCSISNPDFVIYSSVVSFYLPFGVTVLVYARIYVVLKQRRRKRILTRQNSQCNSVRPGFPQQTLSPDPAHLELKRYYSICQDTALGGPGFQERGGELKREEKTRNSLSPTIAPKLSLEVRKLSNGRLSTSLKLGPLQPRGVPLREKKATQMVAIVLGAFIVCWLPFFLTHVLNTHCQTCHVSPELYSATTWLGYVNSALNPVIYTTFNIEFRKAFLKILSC
#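 Cells expressing the human receptor were seeded at 1500 cells/well, incubated overnight at 37 degrees C in 5% CO2, then exposed to library compounds with dopamine controls for 90 minutes at 37 degrees C before luminescent detection.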
# DRD3 agonist – D3 dopamine receptor (human) agonism. P35462. D3R DiscoveRx beta-arrestin cells, luminescence, 90 min. max activation, %. actives 0.58% (n = 410,000); in the data active means max activation above about 30%; further: 0% is about no effect
#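 Cells at 1500/well, incubated overnight, then treated with pinned compounds (dopamine as control) for 90 min at 37 degrees C. DiscoveRx reagent added for 30 - 60 minutes at room temperature; luminescence read.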
# a7 integrin act – activators of alpha7 integrin expression for muscular dystrophy; alpha7betagal myoblasts, beta-gal FDG fluorescence, 48 h; AID 624291; Potency, µM (series often up to 38.3 µM), for the others: at the highest dose activation, most hits filed as activators; actives 0.064% (n = 350,000); active means well fitted activation curve with a large enough effect; inconclusive means small, poorly fitted or top-dose-only effect; inactive means no such curve, though single readings can be large or run the other way;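 further: potency means the concentration at half of the fitted maximal effect; 100% = response of the positive control SU9516; nearly all actives have a fitted effect of over 60% in size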
#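 Alpha7betagal+/- myoblasts (passage 13) were plated 16-24 hr, then exposed to compounds (1:260 dilution of DMSO stock) for 48 hours at 37C. After MPER lysis, β-galactosidase reporter activity was read as FDG fluorescence (ex 480/em 540) after 30 minutes.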
# The depositor's hits bear a star; ? = inconclusive; . = no result given; ! = a repeat was not active; [ ] = dose if it differs, or a comment. Shown are actives, neighbours in structure and some others; about 2.9% of the full set was active somewhere.
SMILES,D3 antag,DRD3 agonist,a7 integrin act
CC(C)(C)NC(=O)C(c1cccs1)N(C(=O)C(=O)NC1CCCC1)c1ccccc1F (stereo not given),-64.8*,-14.8,?
O=C(NCCCN1CCOCC1)c1ccc(S(=O)(=O)Nc2ccccc2F)cc1,9.1,-17.3,14.5%
O=c1[nH]c2ccccc2c(O)c1-[n+]1ccccc1,-17.6,31.7*,-41.9%
O=C(CSc1nc2c(c(=O)n1-c1ccccc1)SCC2)N1CCN(c2ccccc2)CC1,37.8,0.4,17.9%
CN(CC(=O)N1CCc2ccccc21)S(=O)(=O)c1ccc(Cl)cc1,-7.7,-18.4,-2.4%
OCCN1CCN(C(=S)c2ccc(Cl)cc2)CC1,5.5,-10.3,20.2%
COc1cc2[nH]c(=S)n(C3CCCC3)c(=O)c2cc1OC,35.9,12.0,4.5%[7.66 µM]
CC1(C)NC(=O)N(c2ccc([N+](=O)[O-])c(C(F)(F)F)c2)C1=O,16.0,36.4*!,.
COc1ccc(Cl)cc1NC(=O)[C@@]1(CC(=O)O)CC(/C=C/c2ccccc2)=NO1,-11.6,-0.5,-7.1%
CC1CCC2(CC1)NC(=O)N(CC(=O)N1CCc3ccccc3C1)C2=O (stereo not given),13.3,2.2,-2.4%
OC(CNCCNc1ncccc1C(F)(F)F)COc1ccc(F)cc1 (stereo not given),-11.3,-32.7,-4.5%
Cc1ccc(CSC2=Nc3ccccc3C3=NC(CC(=O)NCc4ccc5c(c4)OCO5)C(=O)N23)cc1 (stereo not given),.,-9.1,.
COc1cc(C(=O)OCCCN2CCCN(CCCOC(=O)c3cc(OC)c(OC)c(OC)c3)CC2)cc(OC)c1OC,-92.3*,-86.0,.
CCOP(=O)(c1ccc(N(C)C)cc1)C(O)c1cccnc1 (stereo not given),-1.9,11.8,5.1%
CCOc1ccc(NC(=O)c2cccc(NC(=O)c3ccccc3)c2)cc1,-7.8,0.3,?
O=C(Nc1ccc(F)cc1)C(NC1CCCCC1)c1ccccc1 (stereo not given),?,-12.4,-7.5%
CC(C)c1ccc(C(N)=S)cc1,-10.3,-8.2,-14.9%
CCOC(=O)COc1cccc(C2NC(=O)c3ccccc3O2)c1 (stereo not given),-4.2,-9.2,-9.4%
CNC[C@H](CC1CCCCC1)NC[C@H](CO)NCC1(c2ccccc2)CC1,12.1,-27.9,-34.5%
CC1(c2nnc(Cc3ccccc3)o2)CC(c2cccc([N+](=O)[O-])c2)=NO1 (stereo not given),12.9,31.9*,30.1%
Fc1ccc(-c2ccnn2-c2ccccc2)cc1,-1.8,3.1,4.47µM*
CC(=O)/C(C(=N)N1CCN(C(c2ccccc2)c2ccccc2)CC1)=C(\C)O,?,-10.9,2.2%
COc1ccccc1N1CCN(CCCNC(=O)C2CCCN(c3ncnc4c3nc3n4CCCCC3)C2)CC1 (stereo not given),-103.5*,-19.9,-58.1%
CC(C)(C)C(=O)NC(=O)Nc1ccccc1C(F)(F)F,13.6,-2.1,30.7%
O=C1c2ccccc2S(=O)(=O)N1CCS(=O)(=O)c1ccc(F)cc1,-17.1,86.9*,8.1%
SMILES,D3 antag,DRD3 agonist,a7 integrin act
O=C(Nc1ccccc1)N(Cc1cccc(Cl)c1)c1ccccn1,.,4.4,.
CCOc1ccc(NC(=O)NC(CC)Cn2nnc3ccccc3c2=O)cc1 (stereo not given),.,-1.1,.
COc1cc(OC)c(NS(=O)(=O)c2cc3[nH]c(=O)c(=O)[nH]c3cc2C)cc1Cl,3.3,1.1,-11.7%
CC(C)Nc1nc(Cl)nc(N(C#N)CN2C(=O)c3ccccc3C2=O)n1,?,-3.3,?
C/C(CC(=O)Nc1ccc2c(c1)OCCO2)=N\NC(=O)C(=O)Nc1ccccc1C,-4.3,-1.4,3.2%
Cc1cnc(NC(=O)CSc2nc3ccccc3c(=O)[nH]2)s1,3.3,1.8,-16.8%
COc1ccc(C(CNc2ncnc3sc(C)c(C)c23)N(C)C)cc1 (stereo not given),-71.1*,-14.4,-21.3%
CN(C(=O)C(C)(C)C)c1ccc(OCC(=O)N2CCc3ccccc3C2)cc1,-6.2,5.0,0.0%
Cc1noc(C)c1CSCC(=O)OCC(=O)Nc1ccc(OC(F)(F)F)cc1,5.9,3.6,8.4%
CCn1cc(C(=O)OCC(=O)OC2CC(C)CCC2C(C)C)c(=O)c2ccc(C)nc21 (stereo not given),-81.2*,-1.2,-16.5%
CCc1ccc(N2CCN(C(=O)N3CCOCC3)CC2)cc1,8.1,11.4,3.8%
CCOc1cc(CNCCc2ccc(S(N)(=O)=O)cc2)ccc1OCC(=O)NC1CCCCC1,-11.5,-16.4,-38.3%
Cc1[nH]n(-c2ccccc2)c(=O)c1/C=N/NC(=O)c1ccc(O)cc1O,13.3,5.2,12.0%
S=C(NCc1ccco1)NCC(c1ccco1)N1CCCCC1 (stereo not given),-65.8*,0.2,-0.8%
Cc1oc(=O)c(NC(=O)c2cccc(Cl)c2)cc1C(=O)c1ccccc1,-62.8*,-7.1,-19.8%
O=C(NCCc1ccccc1)C1c2ccccc2C(=O)N1Cc1cccs1 (stereo not given),-8.3,-10.0,2.5%
Cc1nc(S(=O)(=O)N2CCN(C3c4ccccc4-c4ccccc43)CC2)cn1C,19.8,-2.0,-14.2%
S=C(Nc1ccc(Cl)cc1)N(CCCN1CCOCC1)Cc1cccs1,-21.1,-10.1,6.1%
NC(=O)CSc1nnc(NC(=O)c2ccc(S(=O)(=O)N3CCOCC3)cc2)s1,-0.7,-1.5,?
O=S1(=O)Nc2c(ccc3cccnc23)-c2ccccc21,-137.1*,-38.0,-69.3%
CC1(C)CC(=O)C(N=Nc2ccc(Br)cc2)=C(O)C1,-10.4,2.4,-32.9%
C/C(CCC(C)C)=N\Nc1ccc(S(N)(=O)=O)cc1[N+](=O)[O-],-58.2*,-8.0,-17.1%
O=C(/C=C/c1ccc(F)cc1)N1CCN(Cc2ccccc2)CC1,-68.5*,-19.9,19.3%
CCOC(=O)C1=C(Cn2cnc3ccccc32)NC(=O)NC1c1ccc(OC)cc1 (stereo not given),-0.5,-8.9,9.3%
COc1ccc(C(=O)NCC(=O)OCCOc2ccc(Cl)cc2)cc1OC,4.6,0.3,22.1%
SMILES,D3 antag,DRD3 agonist,a7 integrin act
Cc1nc2nc[nH]n2c(=O)c1NS(=O)(=O)c1ccc(C(C)(C)C)cc1,10.2,1.1,20.7%
COc1cnc(-c2ccccn2)nc1Sc1c(Cl)cccc1Cl,-64.6*,-8.7,-9.9%
Nc1ccc(O)c2c1C(=O)c1ccccc1C2=O,-15.0,-16.8,-9.3%
Cc1ccc2nc(-c3ccncc3)cc(-c3ccccc3)c2c1,24.4,56.6*,10.6%
O=C1c2ccccc2C(=O)C1c1ccc(Cl)cc1,-1.3,-15.5,0.2%
COc1ccc(NC(=S)N(CCCN2CCOCC2)Cc2cn(C)c3ccccc23)cc1,?,-8.3,10.1%
Cc1ccccc1-n1nc(C(=O)c2cccs2)cc(-c2nc3ccccc3[nH]2)c1=N,-5.3,-6.2,-12.5%
NNC(=O)CN1C(c2cccc(Cl)c2)=Nc2ccc(Br)cc2C1c1ccccc1 (stereo not given),?,-10.3,7.7%
O=C(CCc1ccccc1)c1nnc(-c2ccccc2)o1,-19.9,-5.1,10µM*
CCC(C)NC(=O)CCCn1c(=O)c2cccn2c2ccccc21 (stereo not given),.,1.3,.
CCCC(=O)Nc1sc(C)c(-c2ccc(C(C)CC)cc2)c1C#N (stereo not given),41.5,30.4*,1.6%
COc1ccc(N2CCN(CCCNC(=O)Cn3c(-c4cccs4)cc4ccccc43)CC2)cc1,.,31.6*,.
CCC1CCC(N2CCN(c3ccc(F)cc3)CC2)CC1 (stereo not given),-25.2,-22.4,-33.5%
CCOC(=O)C1=CCC(c2ccccc2)N(S(=O)(=O)c2ccccc2)C1 (stereo not given),0.0,-11.1,.

# Source: PubChem BioAssay
